# Source: PubChem
# Sampled rows, rich in hits. Any-hit rate of the full collection: about 11%.
# HPGD block: inhibitors of human 15-hydroxyprostaglandin dehydrogenase (HPGD) | Potency, µM, without a hit: top-dose activity change, negative = inhibition, hits mostly inhibitors | AID 894 | 150,000 tested, 4.3% active | purified HPGD, NADH fluorescence kinetic, PGE2 substrate; also: potency is read from the fitted curve at half-maximal effect
#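 20 nM HPGD preincubated 15 min at room temperature with compound in 50 mM Tris-HCl pH 8, 0.01% Tween 20. Started with 1 mM NAD+ and 30 uM prostaglandin E2; NADH fluorescence (360/450 nm) read 5 times over 30-s intervals, last minus first.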
# JMJD2E inh: blocks human JMJD2E demethylase activity; B2RXH2; Potency, µM (titrated, usually from 57.1 µM), for inactives: at the highest dose activity change, negative = inhibition, actives largely listed as inhibitors; AID 2147; 230,000 tested, 1.6% active; JMJD2E catalytic domain, FDH-coupled NADH fluorescence (FDH is formaldehyde dehydrogenase);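 also: potency is read from the fitted curve at half-maximal effect; 0% = wells with enzyme and -100% = buffer wells without enzyme; nearly all actives have a fitted effect of over 50% in size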
# Target sequence (B2RXH2 1-337 limits assumed): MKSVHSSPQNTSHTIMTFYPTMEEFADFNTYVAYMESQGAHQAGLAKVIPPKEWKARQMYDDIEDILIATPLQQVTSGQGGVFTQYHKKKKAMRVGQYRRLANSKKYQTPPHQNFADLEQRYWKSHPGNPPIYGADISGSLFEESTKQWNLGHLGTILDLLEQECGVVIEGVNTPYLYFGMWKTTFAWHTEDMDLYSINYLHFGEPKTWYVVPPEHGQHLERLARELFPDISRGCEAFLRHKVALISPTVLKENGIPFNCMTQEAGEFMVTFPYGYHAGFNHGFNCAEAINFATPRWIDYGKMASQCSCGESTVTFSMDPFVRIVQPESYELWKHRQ
# ALDH1A1 inh: ALDH1A1 (human) enzyme inhibition; 220,000 tested, 7.3% active; Purified ALDH1A1, NADH fluorescence, propionaldehyde substrate; P00352; Potency, µM (highest dose often 75.3 µM), for the others: top-dose activity, negative = inhibition, most hits filed as inhibitors;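 also: potency is read from the fitted curve at half-maximal effect; plate controls were no enzyme wells and a reference inhibitor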
# PNC assembly inh: blocks assembly of the perinucleolar compartment. PC3M PTB-GFP, PNC prevalence imaging, 16 h; active compounds read low. activity change (PNC), negative = inhibition, % at 10 µM. 140,000 tested, 3.1% active;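 active = readout at or below -70, meaning at least 70% loss of cells showing the perinucleolar compartment, a nuclear body marking cancer cells; inconclusive = readout between -30 and a set limit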;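 also: plate controls were DMSO wells for no effect and camptothecin positive control wells for full effect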
#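 PC3M cells stably expressing PTB-GFP, 750–1000 cells/well, treated 16 h at 37 °C with compound (23 nl of library stock), in duplicate. After paraformaldehyde fixation and Hoechst stain, imaged at 20x; PNC prevalence scored by image analysis.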
# * = called active by the depositor; ? = inconclusive; · = no result shown; ! = not confirmed by another sample; [ ] = remark or other dose. Unless noted, calls follow the shape of the dose curve; as a rule, active = well fitted inhibition curve with a large enough effect (not every such curve was filed as active); inconclusive = small, poorly fitted or top-dose-only effect, or another doubt; inactive = no such curve, though single readings can be large or run the other way. Unless noted, % is scaled to controls: 0 for no effect and ±100 for the full control effect.
SMILES,HPGD block,JMJD2E inh,ALDH1A1 inh,PNC assembly inh
CC(C)CCNC(=O)C(c1ccco1)N(Cc1ccccc1)C(=O)c1snc(C(N)=O)c1N (configuration not stated),-9.1%,?,?,-123.3*
CCOC(=O)N1CCN(C(=O)c2ccc(CSc3ccc(Cl)cc3)cc2)CC1,·,-4.8%,-10.3%,·
O=C(Cn1cnc2ccccc2c1=O)N1CCN(c2ccccc2)CC1,3.6%,-5.5%,0.2%,-12.8
S=C1SCN(Cc2cccnc2)CN1Cc1cccnc1,·,18.1%,14.1µM*,·
O=C(CCc1ccccc1)NCC1OCCc2ccccc21 (configuration not stated),·,3.8%,-0.4%,·
O=C(NCCc1nc(-c2ccccc2)cs1)c1ccc(Br)cc1,-13.5%,-0.2%,2.8%,-10.6
c1ccc(Oc2cccc(OCCCCSc3ncccn3)c2)cc1,-10.8%,0.8%,7.6%,11.1
Cc1cc(C)c(C#N)c(SCc2ccccc2C)n1,-17.1%,-3.0%,-10.3%,-20.6
COc1cc(NS(C)(=O)=O)c(OC)cc1NC(=O)c1ccccc1,-7.1%,2.1%,25.1µM*,?
COC(=O)n1c(=O)oc2cc(S(=O)(=O)N3CCCCC3)ccc21,-10.7%,1.9%,-0.7%,20.3
CCOC(=O)c1c(NS(=O)(=O)c2cccc(OC)c2)sc2c1CCC2,35.5µM*,?,10µM*,?
CCOC(=O)c1ccc(NC(=S)NCCc2ccc(F)cc2)cc1,·,12.7%,10.0%,·
COc1ccc(S(=O)(=O)Nc2cccc(N(C)S(C)(=O)=O)c2)cc1Br,·,4.7%,?,22.9
O=C(O)c1ccccc1NS(=O)(=O)c1cccc2ccccc12,-3.8%,·,-6.5%,·
COc1cc(C#CC#CCN2CCCCC2)ccc1O,14.1µM*,?,1.58µM*,?
Nc1ccc(CN2CCOCC2)cc1,·,0.6%,5.0%,·
O=C(NCc1ccccc1)C(=O)NCC1OCCN1S(=O)(=O)c1cccs1 (configuration not stated),-2.1%,-3.3%,?,?
O=C1CC(N2CCOCC2)C(=O)N1c1cccc(Cl)c1 (configuration not stated),-4.4%,-1.4%,?,-1.7
O=C(CN1CCN(CC(=O)c2ccc(F)cc2)CC1)Nc1ccccc1Cl,?,0.8%,2.24µM*,-7.1
COc1cc(C(=S)N(C)C)ccc1O,17.8µM*,-3.3%,10µM*,9.2
O=C(Nc1cccc(F)c1)N1CCCC(CNS(=O)(=O)Cc2ccccc2)C1 (configuration not stated),·,2.9%,-5.0%,·
Cc1cc(NC(=O)CN2CCOCC2)n(-c2nc3ccccc3s2)n1,-8.3%,-2.2%,22.4µM*,28.8
COC(=O)c1ccc2c(=O)n(CCN3CCOCC3)c(=S)[nH]c2c1,-6.0%,-5.3%,3.98µM*,-100.5*
Cc1ccc(S(=O)(=O)Nc2cc(S(=O)(=O)N3CCCCC3)ccc2N2CCOCC2)cc1,·,-12.1%,12.6µM*,·
O=C(NCc1ccccn1)C1CN(S(=O)(=O)c2ccccc2)CCN1S(=O)(=O)c1ccccc1 (configuration not stated),·,-1.7%,-11.1%,·
SMILES,HPGD block,JMJD2E inh,ALDH1A1 inh,PNC assembly inh
CN=C(N)/N=C(\N)Nc1cc2ccccc2c2ccccc12,-6.7%,·,7.0%[13.5 µM],·
Cc1ccc(C(=O)N/C(=C/c2ccc(F)cc2)C(=O)NCc2ccncc2)cc1,1.4%,10.5%,5.4%,2.9
CCN(CC)CCNC(C(=O)Nc1ccc([N+](=O)[O-])cc1Br)c1ccccc1 (configuration not stated),-15.3%,9.2%,-10.3%,-104.2*
COC(=O)c1ccccc1SC1CC(=O)N(c2ccccc2)C1=O (configuration not stated),14.1µM*,-1.0%,?,?
CC(=O)OC1CC[C@]2(C)C(CC(OC(C)=O)[C@@]3(C)C4=CC(=O)OC(c5ccoc5)[C@]4(C)CCC23)C1(C)C (some centres not stated),-9.7%,-7.8%,4.0%,·
NC(=O)CNC(=O)[C@@H]1CC2(CC(c3ccc(Cl)cc3)=NO2)CN1C(=O)c1ccccc1 (some centres not stated),-18.6%,-6.7%,28.2µM*,-24.2
O=C1NC(c2ccccc2)C(C(=O)c2cccs2)=C1O (configuration not stated),-3.3%,1.0%,-11.2%,-107.1*
c1ccc(Nc2scc(-c3ccccc3)[n+]2Cc2ccco2)cc1,·,-27.7%,10µM*,·
O=C(NCc1ccccc1)c1ccc(-c2ccccc2C(F)(F)F)o1,31.6µM*!,-1.7%,25.1µM*!,-84.2*
CCOc1cc(/C=C(\C#N)C(N)=O)ccc1OS(=O)(=O)c1ccccc1,-23.7%,-0.6%,12.6µM*,-11.9
CCOc1ccc(Cc2nc(N)nc(N)n2)cc1,-10.8%,6.8%,10.6%,-100.0*
COc1ccc2c(c1)O[C@@H](c1cccc(C(F)(F)F)c1)[C@H](OC(=O)Nc1cc(OC)c(OC)c(OC)c1)C2=O,-10.8%,-0.8%,4.6%,·
